LYPLA2 inh = LYPLA2 inhibitors, primary screen, counter-screen for PME1 inhibitor project, biochemical, fluorescence polarization, FP-Rh probe ABPP | Acyl-protein thioesterase 2 (Homo sapiens), O95372 | recombinant LYPLA2 | inhibition, % at 5.9 µM | 0.38% of 320,000 active | AID 2177, 2009;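 active = inhibition above the screen-wide mean plus 3 SD, limit set per campaign, cut at about 26% in these data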;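 also: 0% = LYPLA2 with DMSO and 100% = wells lacking LYPLA2 enzyme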
Target sequence (O95372 whole entry, looked up): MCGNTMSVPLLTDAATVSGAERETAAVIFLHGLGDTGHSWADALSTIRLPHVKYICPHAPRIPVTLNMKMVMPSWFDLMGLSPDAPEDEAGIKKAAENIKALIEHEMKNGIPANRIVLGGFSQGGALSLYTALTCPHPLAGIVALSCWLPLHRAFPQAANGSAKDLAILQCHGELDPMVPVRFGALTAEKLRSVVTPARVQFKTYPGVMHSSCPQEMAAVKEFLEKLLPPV
p97 ATPase inh = inhibitors of human p97 ATPase, primary screen, biochemical; recombinant p97 ATPase, Kinase-Glo ATP luminescence, 3 h; inhibition, % at 8 µM; 0.42% of 220,000 active; Transitional endoplasmic reticulum ATPase (Homo sapiens), P55072; in the data active = inhibition above about 15%;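 also: 0% = DMSO vehicle and 100% = wells lacking enzyme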
Redox H2O2 prof = compounds producing H2O2 with reducing agent – biochemical, NIH compound library profiling, artefact control for MLSCN library redox annotation, primary screen. AID 878, 2007. activation, % at 10 µM. 0.03% of 200,000 active. DTT-dependent redox cycling H2O2, phenol red/HRP absorbance; 100% = 100 µM peroxide control, 0% = buffer;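 active = activation of at least 50% relative to the plate's high and low controls in the primary single-dose screen; inactive = activation below 50%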;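 also: compound incubated with DTT at 0.8 mM final as the reducing agent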
LYPLA1 inh = LYPLA1 inhibitors, primary screen, counter-screen for PME1 inhibitor project, biochemical, fluorescence polarization, FP-Rh probe ABPP; Acyl-protein thioesterase 1 (Homo sapiens), O75608; recombinant LYPLA1; inhibition, % at 5.9 µM; 0.16% of 320,000 active; AID 2174, 2009;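 active = inhibition above the mean of all tested compounds plus 3 SD, set per campaign, cut at about 14% in these data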;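 also: inhibitors block serine hydrolase probe labeling of LYPLA1 so polarization falls; 0% = enzyme with DMSO and 100% = wells lacking LYPLA1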
Target sequence (O75608 whole entry, looked up): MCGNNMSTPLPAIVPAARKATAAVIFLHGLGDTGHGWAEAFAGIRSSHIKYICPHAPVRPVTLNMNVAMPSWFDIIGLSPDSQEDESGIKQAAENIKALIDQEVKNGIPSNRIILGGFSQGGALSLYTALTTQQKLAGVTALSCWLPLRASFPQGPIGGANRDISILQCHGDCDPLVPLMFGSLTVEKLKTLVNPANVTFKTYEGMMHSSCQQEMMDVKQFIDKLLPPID
p97 inh conf = p97 ATPase inhibitors, retest, confirmation, biochemical; shares compounds with p97 ATPase inh; recombinant p97 ATPase, Kinase-Glo ATP luminescence; inhibition, % at 8 µM; 44% of 760 active;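 active = percent inhibition of p97 ATPase above a set limit, the primary screen's mean plus 3 SD, cut at about 15% in these data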;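 also: 0% = DMSO wells and 100% = wells lacking p97 protein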
* = called active by the depositor; . = not tested or not shown. This is a sample that favours compounds with a hit; in the whole collection about 0.74% have one here.

SMILES | LYPLA2 inh | p97 ATPase inh | Redox H2O2 prof | LYPLA1 inh | p97 inh conf
N#CC1=C(SCC(=O)Nc2ccc(C(=O)O)cc2)NC(=O)CC1c1ccco1 (centres undefined) | 13.7 | 16.9* | . | 4.9 | 8.7
COc1cc2c(cc1OC)CN(C(=O)CCNS(=O)(=O)c1ccccc1F)CC2 | 2.0 | . | . | -0.9 | .
CCn1c(CSc2ncn[nH]2)nc2cc(C(=O)O)ccc21 | 10.5 | 6.0 | . | 4.2 | .
CCc1ccc(C2=Nn3c(nnc3-c3cccs3)SC2)cc1 | 8.8 | 18.8* | -0.4 | -0.1 | 4.2
O=C(CSc1ccc(F)cc1)Nc1ccc(Br)cc1 | -1.1 | -0.7 | -0.8 | -2.4 | .
CN=C(N)NC(=O)Nc1c(C)cccc1C | -1.2 | 14.9* | . | -1.0 | 7.1
COc1ccc(/C=C2/C(=O)N(c3ccccc3)N=C2C)cc1 | -0.7 | . | . | -0.1 | .
Cc1[nH][nH]c(=O)c1C(c1ccc(-c2ccc(C(=O)O)cc2)o1)c1c(C)[nH][nH]c1=O | . | 24.6* | -1.2 | . | 10.2
N#Cc1c(N(CCO)CCO)nc(N)c2c(N)nc3c(c12)CC(=O)N3CC1CCCO1 (centres undefined) | 4.4 | 26.1* | . | 6.6 | 4.1
COc1ccc(CNc2ccc(N3CCOCC3)cc2)cc1 | 5.8 | . | . | -0.8 | .
CC#CC#Cc1cccc(=O)o1 | -3.5 | 29.2* | . | -0.5 | 23.2*
Cn1c(SCc2ccccn2)nc2c1c(=O)[nH]c(=O)n2C | 1.7 | 3.8 | . | -1.6 | .
CCOC(=O)/C(C(N)=NCCO)=C(/O)c1ccccc1 | -1.5 | 24.1* | 0.1 | -2.7 | 4.0
CCS(=O)(=O)c1nc(S(=O)(=O)c2ccc(C)cc2)c(NCCCn2ccnc2)s1 | 3.6 | . | . | -4.1 | .
O=C(NCc1ccco1)c1sc(=S)n2c1[nH]c(=O)c1ccccc12 | 10.4 | 15.3* | 0.1 | 1.9 | 24.9*
CSc1ccccc1NC(=O)Nc1ccc(F)c(Cl)c1 | 9.3 | 24.8* | 1.8 | -7.5 | 4.1
Nc1ncnc2oc(-c3ccco3)c(-c3ccco3)c12 | -4.0 | 16.9* | 2.2 | -6.6 | 13.2
Cc1ccsc1C(=O)Nc1nc2ccccc2[nH]1 | -4.9 | -39.8 | . | 1.3 | .
Cc1cc(C)c(NC(=O)c2cc(=O)c3ccccc3o2)c(C)c1 | 6.4 | 1.9 | -0.3 | 0.8 | .
Cc1ccc(-c2cc(-c3ccco3)c(C#N)c(=O)[nH]2)cc1 | -0.3 | 14.1 | . | -2.1 | .
Cc1ccc(NC(=O)O/N=C/c2ccc(N(C)C)cc2)cc1 | 8.4 | . | . | -1.3 | .
Cc1ccc(SC/C(O)=C(\C#N)c2nc3ccccc3s2)cc1 | -3.0 | 20.8* | -0.8 | 3.1 | 39.4*
O=C(Nc1ccccc1)C1C(c2ccccc2)C1(Cl)Cl (centres undefined) | -0.6 | . | . | -2.3 | .
Cc1cc(NC(=O)c2cccc(S(=O)(=O)Nc3cccc(C(=O)O)c3)c2)no1 | 2.5 | . | . | 1.1 | .
Nc1ccc(N2CCCCC2)cc1N1CCCCC1 | -1.5 | 0.1 | 0.8 | 0.7 | .
SMILES | LYPLA2 inh | p97 ATPase inh | Redox H2O2 prof | LYPLA1 inh | p97 inh conf
COc1ccc(CNC(=O)CN(Cc2ccc(OC)cc2)C(=O)CCC(=O)Nc2ccccn2)cc1 | 1.2 | . | . | -2.4 | .
CC(=O)NS(=O)(=O)c1ccc(NC(=O)c2cc3c(=O)n4ccccc4nc3s2)cc1 | 1.2 | 16.8* | . | -1.5 | 6.8
CC(=O)Oc1ccc(/C=N/NS(=O)(=O)c2ccccc2)cc1 | -4.8 | 3.1 | -0.3 | -0.5 | .
O=C(CCC1CCCC1)NNC(=O)c1ccccc1O | 5.9 | . | . | 1.1 | .
COc1ccc(-n2nc(C(=O)NCC(=O)N3CCCCC3)c3ccccc3c2=O)c(OC)c1 | -0.3 | . | . | -2.4 | .
CNC(=O)c1[nH]cnc1C(=O)Nc1ccc(OC)cc1 | -2.5 | 7.8 | . | -0.3 | .
CC1=Nc2ccccc2/C1=C/c1sc(=S)n(-c2cccc(C(=O)O)c2)c1O | . | 16.4* | -2.0 | . | 34.6*
COc1ccccc1NC1=C(Cl)C(=O)N(c2ccccc2)C1=O | 0.4 | 17.4* | 1.1 | -0.3 | 27.1*
